Compound activity from PubChem BioAssay.
The full list was thinned out, with hits kept by preference.
Pf Dd2 inh = qHTS Primary assay for Inhibitors of Plasmodium falciparum Dd2 growth in vitro; P. falciparum Dd2 growth, SYBR Green, 72 h; Potency, µM (highest dose often 28.9 µM), without a hit: at the highest dose activity, negative = inhibition, actives largely listed as inhibitors; 4.3% of 120,000 active; active means well fitted inhibition curve with a large enough effect;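 further: plate controls were DMSO vehicle for no effect and reference drug for full effect; nearly all actives have a fitted effect of over 65% in size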
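Infected erythrocytes (Dd2, 0.3% parasitemia, 2.5% hematocrit final) are added to compound in RPMI-1640/Albumax II medium, grown 72 h at 37C in low oxygen, then lysed with saponin/Triton-X containing SYBR Green and read by fluorescence.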
* marks the source's active call; other numbers are inactive results; i = inactive; [ ] = another dose, or the depositor's remark. Potency means the concentration at half of the fitted maximal effect.

SMILES | Pf Dd2 inh
CCOc1ccc(CN2CCc3nc(N4CCN(c5ccccc5OC)CC4)ncc3C2)cc1OC | -23%
Cc1cnc(C(=O)N2CCCC(c3nc(-c4ccccc4)no3)CCNC(=O)CC2)cn1 (stereo unspecified) | i
COCCc1noc([C@@H]2CN(C(=O)c3cc(C)ccc3C)C[C@H]2CO)n1 | -36%
COC(=O)c1ccc2c(=O)n(CCCCCC(=O)N3CCN(c4ccc(Cl)cc4)CC3)c(=O)[nH]c2c1 | i
O=C(C1CCCC1)N1CC2(CCN(Cc3ccccn3)CC2)Cc2ccccc21 | 10µM*
O=c1[nH]c(C2CCCN(Cc3ccsc3)C2)nn1-c1ccccc1 (stereo unspecified) | i
O=S1(=O)c2ccccc2N(Cc2ccccc2)c2ccccc21 | i
COc1ccc(S(=O)(=O)c2c(Nc3cccc(C)c3C)sc(C(=O)c3ccccc3)c2N)cc1 | 10µM*
Cc1ccccc1NC(=O)Cn1c(N2CCCCC2)nc(C)c(C)c1=O | -13%
COCCNC(=O)C1COC2(CCN(C(=O)c3ccc(OC)cc3)CC2)N1C(=O)c1ccccc1 (stereo unspecified) | 26%
CN1c2cc(C(=O)Nc3ccc(Br)cc3)ccc2C(=O)N2CCCCCC21 (stereo unspecified) | -21%
O=C(c1ccc(F)cc1F)N1CCC2(CC1)N=C(c1ccc(Br)cc1)NO2 | i
O=C(c1ccccc1OCC1CCCN(Cc2ccccn2)C1)N1CCCC1 (stereo unspecified) | -2%
Cc1ccc(N2CCN(C(=O)c3cnn(-c4ccc(C)c(C)c4)c3C3CCNCC3)CC2)c(C)c1 | 5.6µM*
COCCCNC(=O)C1c2ccccc2C(=O)N(CC(C)C)C12CCCCC2 (stereo unspecified) | -8%
CCCc1noc(-c2ccn3c(CNC(=O)c4ccc5[nH]ccc5c4)nnc3c2)n1 | -19%
O=C(N[C@@H]1CN(Cc2cccc(OC(F)(F)F)c2)CC[C@@H]1CO)c1ccccc1 | i
Cc1cccc(-n2ncc(C(=O)NCc3ccccn3)c2C2CCN(C(=O)OC(C)(C)C)CC2)c1 | 10µM*
CCn1cc2nc(SCc3cccc(C(F)(F)F)c3)n(Cc3ccc(C)cc3)c(=O)c2n1 | 10µM*
Cc1ccc2nc(C3CCN(Cc4cccc(-c5ccsc5)c4)CC3)[nH]c(=O)c2c1 | 7%
Cc1ccc(Cl)cc1-n1ncc2c(NCCc3ccccc3)ncnc21 | i
CCc1ccc(-n2nc(C)c3c(C)cc(=O)n(CC(=O)Nc4cc(Cl)ccc4OC)c32)cc1 | 15%
O=C(Nc1ccc2nc(SCC(=O)N3CCOCC3)sc2c1)c1cccc(Br)c1 | -6%
c1cc(-c2cc(-c3ccncc3)c3cncn3c2)cc(N2CCOCC2)c1 | i
c1cc(-c2nnc([C@H]3CCN(CC4CC4)C3)o2)ccn1 | -7%[44.1 µM]
SMILES | Pf Dd2 inh
CCCc1noc(-c2cn(C3CCN(C(=O)c4cccc(N(C)C)c4)CC3)nn2)n1 | 3.5µM*
CCCCN(CCCC)C(=O)c1cc2c(=O)n3cccc(C)c3nc2s1 | -4%
c1coc(CN2CCc3c(sc4ncnc(N5CCOCC5)c34)C2)c1 | 8.9µM*
CCc1ccc(S(=O)(=O)c2nnn3c2nc(Nc2ccc(NC(C)=O)cc2)c2sccc23)cc1 | -19%
CN(C)Cc1cc(-c2nccn2CC2(CO)CCCC2)ccc1O | -29%
O=C1CCC(C(=O)N2CCc3ccc(S(=O)(=O)Nc4cccnc4)cc3C2)=NN1 | 25%
COc1cccc(CNC(=O)Cn2c(C)cc3nc4n(c(=O)c32)CCCCC4)c1OC | 3%
O=C(NC(Cn1cccn1)c1ccccc1)c1ccc2nccnc2c1 (stereo unspecified) | -12%
CCn1c(=O)c2ccnn2c2ccc(C(=O)NCc3ccccc3)cc21 | i
Cc1nn(-c2ccccc2)c2nc(C3CC3)cc(C(=O)Nc3cccc(F)c3)c12 | 10µM*
O=C(Cn1nc2n(c1=O)CCCC2)Nc1cccc(Br)c1 | 50%
CNC(=O)c1cccc(S(=O)(=O)N2CCC3(CCCNC3)C2)c1 (stereo unspecified) | -6%
Cc1cc(C(F)(F)F)nc(CNC(=O)c2ccc3cccc(F)c3n2)n1 | -16%
CCOCC(=O)N1CCC2(CC1)CN(C1CCC1)CC2COC (stereo unspecified) | i
COC(=O)c1ccc2nc(C[C@@H]3C[C@@H](C(C)C)[C@H](CNC(=O)c4ccccc4)C=C3C)[nH]c2c1 | 8.9µM*
CCc1cccc(NC(=O)N2[C@H]3CC[C@@H]2c2cncnc2C3)c1 | -8%
CCCCN1CCN(C(=O)c2cnc(-c3ccccc3)nc2-c2ccncc2)CC1 | -27%
Cc1ccccc1CSc1nc2ccsc2c(=O)n1CCC(C)C | 33%
CCOc1ccc(Cn2c(CNS(=O)(=O)c3cccc(Cl)c3)nc3cccnc32)cc1 | -8%
CS(=O)(=O)N1CCCN(C(=O)c2ccco2)CCNC(=O)CC1c1ccccc1 (stereo unspecified) | -1%
Cn1nc2n(c1=O)CCN(S(=O)(=O)c1ccc(Cl)s1)CC2 | -15%
COc1cccc(-c2cnc3[nH]cc(CC(=O)N4CCN(C)CC4)c3c2)c1 | i
CCC(=O)N1CCc2cc(S(=O)(=O)NC(CC(C)C)C(=O)NCc3ccc(C)cc3)ccc21 (stereo unspecified) | -6%
O=C(NC1CCCCC1)N1CCN(C(=O)N2CC3CC(C2)[C@H]2CCCC(=O)N2C3)CC1 (stereo partly specified) | i
CN1CCN(C(=O)[C@@H]2CCC[C@@H](NCc3ccc(F)cc3)CN(C)C(=O)C2)CC1 | 10%[44.1 µM]
SMILES | Pf Dd2 inh
COCc1nn(CC(=O)NCc2ccc(C)o2)c(=O)n1-c1ccccc1 | 25%
O=C(NC1C[C@H]2CC[C@@H](C1)N2C(=O)CCCc1ccccc1)c1ccc(F)cc1 (stereo partly specified) | 8.9µM*
COc1ccccc1CNC(=O)Cn1c(=O)ccc2cc(S(=O)(=O)N3CCC(C)CC3)ccc21 | 11%
CCCCn1c(SCC(=O)Nc2cccc(OC)c2)nc2c(sc3ccccc32)c1=O | i
O=C(c1cnc2c(c1)CCCC2)N1C[C@H](CO)C[C@H](CN2CCOCC2)C1 | 3%
CCc1nc(-c2c3n(c(=O)n(CC(=O)NC4CCCC4)c2=O)CCCC3)no1 | -21%
Cn1cc(S(=O)(=O)c2cccc(Cl)c2)c(=O)c2cc(F)c(N3CCN(c4ccccc4)CC3)cc21 | 0%
Cc1csc2nc(COc3ccc(NC(=O)C(C)C)cc3)cc(=O)n12 | -9%
COCC[C@]1(O)CCN(Cc2cc(F)ccc2-n2cccn2)C[C@H]1C | -4%
CCN(CC)C(=O)Cn1c(=O)cc(C)c2c(C)nn(C)c21 | i
CC(=O)N1CCCN(S(=O)(=O)c2ccccc2)CCC(=O)NCC1 | -12%
COC(=O)[C@@H]1Cc2c([nH]c3ccccc23)[C@H]2C[C@@H](NCCN3CCOCC3)C[C@@H](c3ccc(C(F)(F)F)cc3)N21 | 8.9µM*
CCc1ccc(S(=O)(=O)c2nnn3c2nc(N2CCN(c4ccccc4)CC2)c2cc(Cl)ccc23)cc1 | 13%
Cc1ccc(CCNC(=O)c2ccc(Nc3nc4ccccc4n4nnnc34)cc2)cc1 | -1%
O=C(Cc1ccccc1)N1CCC2(CC1)CC(N(Cc1ccccc1)C1CC1)CCO2 (stereo unspecified) | i
Cc1oc2c(c1C(=O)N1CCN(c3ccccc3)CC1)CN(Cc1ccccc1)CC2 | 5µM*
